# Assay outcomes (PubChem BioAssay)
# CHX counter: affects cycloheximide protein synthesis inhibition readout, counter-screen | cell reporter, cycloheximide protein synthesis inhibition counterscreen | max response, % | hit rate 12% among 300,000 | AID 2314; in the data active = max response mostly above about 13%, no sharp cut-off; inactive = mostly below about 14%; note: read at 38.3 µM for the half of the compounds with a filed dose; 0% is about no effect
# Shiga inhibitor: inhibitors of Shiga toxin in Vero cells; hit rate 9.2% among 290,000; Vero cells, Shiga toxin protein synthesis inhibition reporter; AID 2315; inhibition, % at 38.7 µM; in the data active = inhibition mostly above about 28%, no sharp cut-off; inactive = mostly below about 43%; note: 0% is about no effect
# Lassa entry inh: Lassa virus entry inhibition; Lassa virus pseudotype entry inhibition, cell reporter; Potency, µM (doses to about 37.9 µM), without a hit: at the top dose activity change, negative = inhibition, most hits filed as inhibitors; hit rate 1.2% among 300,000; calls by dose curve; tested in HEK293 cells; note: potency is the fitted concentration of half-maximal effect; % is set by controls: 0 for no effect and ±100 for the full control effect; nearly all actives have a fitted effect of over 50% in size
# HCV inh: HCV inhibition. Huh7.5.1 HCVcc-Cre infection, luciferase reporter, 44 h. Potency, µM (titrated, usually from 41.8 µM), for the others: top-dose activity change, negative = inhibition, most hits filed as inhibitors. hit rate 3.4% among 340,000; active = well fitted inhibition curve with a large enough effect; inconclusive = small, poorly fitted or top-dose-only effect, or another doubt; inactive = no such curve, though single readings can be large or run the other way; note: potency is the fitted concentration of half-maximal effect; % is set by controls: 0 for no effect and ±100 for the full control effect
#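 Cells (1,000/well) were plated 4 h before compound, then infected with HCVcc-Cre virus (~0.5 moi). After 44 h further culture, infection was read as luciferase luminescence following a 15 min substrate incubation at room temperature.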
# Marburg entry inh: blocks Marburg virus binding to or entry into cells; Marburg virus pseudotyped entry inhibition, cell reporter; Potency, µM (top dose mostly 37.8 µM), inactives show at the top dose activity change, negative = inhibition, hits mostly inhibitors; hit rate 1.8% among 300,000; calls by dose curve; tested in HEK293 cells; note: potency is the fitted concentration of half-maximal effect; % is set by controls: 0 for no effect and ±100 for the full control effect
# FMDV inh: foot and mouth disease virus antiviral activity; FMDV antiviral cell-based qHTS; Potency, µM (top dose mostly 57.9 µM), for inactives: at the top dose activity change, negative = inhibition, hits mostly inhibitors; hit rate 1.2% among 410,000; calls by dose curve; tested in HEK293T cells; note: read-out not given here; potency is the fitted concentration of half-maximal effect; % is set by controls: 0 for no effect and ±100 for the full control effect; nearly all actives have a fitted effect of over 45% in size
# Active calls of the source: *; ? = inconclusive; · = no result shown; + = active, no number; [ ] = dose if it differs, or a comment. Sampled rows, rich in hits. Any-hit rate of the full collection: about 13%.
SMILES,CHX counter,Shiga inhibitor,Lassa entry inh,HCV inh,Marburg entry inh,FMDV inh
CC(C)Sc1nsc2nc(=O)c(/C=C3\C=Nc4ccccc43)c(N)n12,-0.1,-4.6,·,-3.3%,·,-13.1%
C/C(=N\NC(=O)c1cccc([N+](=O)[O-])c1)c1ccco1,15.4*,49.7*,13.9%,-1.0%,5.0%[46.1 µM],30.6%
Cc1ccc(NC(=S)N/N=C2\CC3CC=CC23)c(C)c1 (stereo not drawn),20.1*,56.1,·,-6.7%,·,11.8%
O=C(O)COc1ccc(/C=C/c2ccc3cccc([N+](=O)[O-])c3n2)cc1,-1.5,12.7,-6.2%,35.6%,-8.7%,0.0%
O=C(Nc1nc2c(F)cc(F)cc2s1)C1CCN(C(=O)c2ccc(F)cc2)CC1,·,·,23.0%,-19.8%,20.2%[46.1 µM],-12.0%
CCOC(=O)N/N=C(C)/C=C/c1ccccc1,27.6*,16.0,-0.9%,?,19.0%,16.5%
O=C1c2ccccc2-c2nnc(-c3ccc(O)cc3)cc21,19.8*,26.4,?,14.1%,?,27.2%
Clc1ccc(Nc2nc(-c3cccnc3)cs2)cc1,41.3*,119.1*,0.5%,-25.8%,?,7.5%
COc1ccc(NC(=O)c2cccc(NC3=NC4CS(=O)(=O)CC4S3)c2)cc1Cl (stereo not drawn),1.6,0.7,·,-0.9%,·,?
O=C(c1c[nH]cc1-c1ccccc1)c1cccc2ccccc12,5.3,2.4,-16.5%,-26.1%,11.6µM*,-21.0%
O=C(COc1ccccc1)c1cn(CC(=O)N2CCOCC2)c2ccccc12,6.4,21.7,9.1%,?,-13.2%,-8.4%
O=C(c1ccccc1F)N1CCCC(C(=O)N2CCN(c3ccccc3)CC2)C1 (stereo not drawn),-2.6,28.2,7.8%,7.8%,-0.3%[46.1 µM],-22.3%
COc1ccccc1-c1cc(C(F)(F)F)n2ncc(C(=O)N3CCc4ccccc4C3)c2n1,-2.5,-17.5,-29.0%,11.2µM*,-29.3%,-29.0%
CC(C)(C)OC(=O)N1Cc2ccccc2C[C@H]1C(=O)NCC(=O)Nc1ccc2c(c1)OCCO2,51.6*,113.8*,·,1.2%,·,?
Cc1cc2ccccc2n1CCNC(=O)c1ccccc1,14.7*,24.3,7.94µM*,15.7%,?,?
C[C@]12c3[nH]c4ccc(Cl)cc4c3CCN1C(=O)[C@@H](CC(=O)NCCc1ccccn1)C[C@@H]2C(=O)N1CCOCC1,·,·,·,3.9%,·,-14.9%
Nc1nccc(-c2ccc(-n3cccc3)cc2)n1,23.2*,52.7*,11.9%[46.1 µM],3.8%,1.7%[46.1 µM],20.6%
CC1Oc2ccccc2C=C1/C=N\NC(=O)c1cccnc1 (stereo not drawn),19.8*,53.4*,-0.9%,-5.6%,1.9%,54.5%
CS(=O)(=O)N(CC(=O)NC1CCCCC1)Cc1ccc(F)cc1,-0.9,-2.3,5.7%,10.4%,-3.8%[46.1 µM],-5.4%
O=C(Nc1cc2c(cc1Br)OCCCO2)c1cccnc1,38.2*,84.0*,17.1%,18.7%,?,41.3%
CN(C)c1ccc(CNc2nc3ccccc3n2C)cc1,·,·,·,·,·,37.1%
O=C(Cc1ccc(F)cc1)Nc1ccc(Cl)cn1,25.7*,81.5,8.6%,-4.7%,-12.7%,64.7%
CCCn1c(SCC(=O)c2cc(C)n(-c3ccc4c(c3)OCO4)c2C)n[nH]c1=O,-1.7,-5.2,?,?,?,?
CC(C)(C)c1nnc(NS(=O)(=O)c2ccc([N+](=O)[O-])cc2)s1,1.8,2.4,·,15.3%,·,4.7%
C=C(C)C(=O)Oc1ccc(N2C(=O)CCC2=O)cc1,17.1*,17.8,·,16.2%,·,-4.3%
SMILES,CHX counter,Shiga inhibitor,Lassa entry inh,HCV inh,Marburg entry inh,FMDV inh
CCCNC(=O)c1ccccc1NS(=O)(=O)c1ccc(OC)c(OC)c1,-3.7,0.4,-3.5%,20.2%,?,21.0%
CCc1ccc(NC(=O)Nc2cccs2)cc1,20.2*,55.9*,?,-0.7%,?,20.4%
CCSc1nnc(NC(=O)[C@@H](NC(=O)c2cccc(C)c2)C(C)C)s1,-1.2,-0.8,9.1%,7.0%,-2.0%,1.2%
COc1cc(/C=N/NC(=O)c2ccc3c(c2)OCCO3)cc(Br)c1O,32.4*,41.2*,·,-4.9%,·,26.1%
CCOC(=O)c1c(C)[nH]c(C2=NNC(=Nc3ccccc3OC)SC2)c1C,49.4*,41.7*,?,?,?,33.9%
CCOC(=O)[C@]12Cc3cc(OC)ccc3[C@H]1N(C1CCCCC1)C(=O)c1cc(OC)ccc12,·,·,·,·,·,12.6µM*
Cc1ccc2nc(NNC(=O)c3ccc(S(=O)(=O)N4CCc5ccccc5C4)cc3)sc2c1,8.1,18.6,?,2.51µM*,?,?
CC(=O)c1c(C)[nH]c(C(=O)Nc2cccc(C)c2C)c1C,-1.0,16.7,14.4%,-9.9%,-11.0%[46.1 µM],-11.0%
COC(=O)NC(=C(Cl)Cl)S(=O)(=O)c1ccccc1,81.8*,128.2*,12.6µM*,11.2µM*,?,28.2µM*
Cc1cccc(N2CCN(C(=O)C3CCN(S(=O)(=O)c4cccc5cccnc45)CC3)CC2C)c1 (stereo not drawn),-2.3,-3.8,·,?,1.3%,?
Cc1ccc(C(=O)Nc2cccc([N+](=O)[O-])c2)cc1S(=O)(=O)Nc1cccc(C(=O)O)c1,1.0,20.2,14.4%,0.1%,-2.5%[46.1 µM],31.6%
CCN(CC)S(=O)(=O)c1ccc(-c2nnc(SCC(=O)N3c4ccccc4CC3C)n2CC)cc1 (stereo not drawn),1.3,-0.1,?,?,?,20µM*
CN=c1c([N+](=O)[O-])nn(-c2ccc3c(c2)OCCO3)n1O,31.8*,60.8*,·,?,·,6.1%
CC(C)(C)c1ccc(C(=O)NCCc2csc(-c3ccc(Cl)cc3)n2)cc1,·,·,-1.7%[46.1 µM],·,·,-13.2%
CC(C)CC(NC(=O)CCC(=O)OCC(=O)[C@@]1(O)CCC2[C@@H]3CCC4=CC(=O)C=C[C@]4(C)C3[C@@H](O)C[C@@]21C)C(=O)O (stereo partly drawn),4.2,-4.6,·,24.0%,·,4.3%
Cc1nc2ccccn2c1C(=O)NN,-0.7,-4.2,1.8%,3.2%,?,-9.5%
CCOc1ccccc1-c1nnc2n1N=C(c1cccc(OC)c1)CS2,-5.9,-10.2,·,·,·,·
CCCCc1c(-c2ccccc2OC)ncn1CCc1ccc(OC)cc1,·,·,·,·,·,22.4µM*
COc1ccc(/C=N\Nc2ccc([N+](=O)[O-])cc2)c(C(=O)O)c1OC,-2.1,-4.6,·,8.9%,·,-10.3%
CCOC(=O)c1ccccc1NC(=O)CSc1ccc(-c2cccnc2)nn1,10.0,19.2,-3.0%[46.1 µM],?,-19.4%[46.1 µM],9.8%
O=C(CNC(=O)C1CCCCC1)Nc1ccc(Cl)cc1,23.4*,30.5*,-1.7%,3.2%,11.3%,93.4%
COC(=O)c1ccc(C(=O)OC)c(NC(=O)COC(=O)c2ccccc2OC)c1,-0.5,-5.6,8.0%,8.9%,?,-10.6%
CCc1nnc(NC(=O)c2cccc(S(=O)(=O)N3CCc4ccccc43)c2)s1,-4.2,-4.5,12.2%,12.5%,3.4%,-22.6%
CC1=CCC(C(C)(C)NC(=O)c2ccccc2)C/C1=N\O (stereo not drawn),·,·,-11.0%,0.2%,-16.5%,-22.7%
COc1ccc(C2=Nc3ccccc3NC(=O)C2N(CCc2cc(OC)cc(OC)c2)C(C)=O)cc1 (stereo not drawn),·,·,·,·,·,15.9%
